TDP1 cell CPT = qHTS for Inhibitors of human tyrosyl-DNA phosphodiesterase 1 (TDP1): qHTS in cells in presence of CPT. chicken DT40 Tdp1-/-;hTDP1 cells + 20 nM CPT, ATP luminescence, 48 h. Potency, µM (doses to about 46.2 µM), usual class: inhibitors. 420,000 tested, 12% active. AID 686979, 2013; note: nearly all actives have a fitted effect of over 55% in size
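Cell growth measured by CellTiter-Glo luminescence after a minimum 48 h, 37 C compound exposure with 20 nM CPT in Tdp1-knockout DT40 cells stably expressing hTDP1, seeded 400/well; qHTS titration format.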
HT1080NT lethal = qHTS for induction of synthetic lethality in tumor cells producing 2HG: qHTS for the HT-1080-NT fibrosarcoma cell line; HT-1080-NT fibrosarcoma viability, CellTiter-Glo ATP luminescence, 48 h; Potency, µM (highest dose often 46.1 µM), hits mostly cytotoxic; 360,000 tested, 1.6% active; AID 686970, 2013;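 note: NT is the 2HG producing partner of a matched IDH1 knockdown line; nearly all actives have a fitted effect of over 55% in size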
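Toxicity toward the 2HG-producing NT line was scored as %Activity, normalised to DMSO and no-cell wells, from CellTiter-Glo luminescence after 48 hours' treatment.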
TGFb inhibitor = qHTS for Inhibitors of TGF-b | Potency, µM (series often up to 46.1 µM), hits mostly inhibitors | AID 588855, 2011 | HepG2 CAGA-GFP TGF-b/SMAD3 reporter, GFP fluorescence, 18 h; TGF-beta stimulated, 500 pg/mL final | 410,000 tested, 1.2% active; note: nearly all actives have a fitted effect of over 65% in size
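GFP signal (ex488/em500-530) from TGF-beta-stimulated HEPG2 CAGA-GFP cells, 500 pg/mL final, 18 h at 37 degrees C in DMEM plus 1% FBS, normalized to unstimulated and DMSO-stimulated controls.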
DT40 TDP1 no CPT = qHTS for Inhibitors of human tyrosyl-DNA phosphodiesterase 1 (TDP1): qHTS in cells in absence of CPT; Potency, µM (titrated, usually from 46.2 µM), actives largely listed as inhibitors; DT40 Tdp1-/- hTDP1 cells, no CPT, ATP luminescence, 48 h; 420,000 tested, 15% active; note: nearly all actives have a fitted effect of over 55% in size
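DT40 Tdp1-/-;hTDP1 cells, no CPT (DMSO vehicle only), 400 cells/well; compounds pin-transferred; ≥48 hr, 37 °C; CellTiter-Glo 30 min RT dark, luminescence read.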
HepG2 viability = qHTS for Inhibitors of TGF-b: Cytotox Counterscreen | HepG2 CAGA-GFP viability, ATP luminescence, 18 h | Potency, µM (titrated, usually from 46.1 µM), actives largely listed as cytotoxic | 410,000 tested, 0.76% active | AID 588856, 2011
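HepG2 CAGA-GFP cells (1000/well, DMEM with 1% FBS) received compound, then TGF-beta at 500 pg/mL final, and were incubated 18 hours at 37 degrees C. Viability was read by CellTiter-Glo luminescence. Media-only wells were set as complete cell-killing and DMSO as no toxicity.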
HT1080 IDH1KD tx = qHTS for induction of synthetic lethality in tumor cells producing 2HG: qHTS for the HT-1080-IDH1KD cell line; HT-1080 IDH1 knockdown viability, ATP luminescence, 48 h; Potency, µM (top dose mostly 46.1 µM), most hits filed as cytotoxic; 360,000 tested, 2% active; AID 686971, 2013
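Luminescent ATP read-out (CellTiter-Glo, 10 min at room temperature) after 48 h compound exposure at 37 °C gave viability of IDH1-knockdown HT-1080 cells. Activity was normalised to DMSO and cell-free wells, then fitted as concentration-response curves.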
A number is an active result; . = inactive; ? = inconclusive; / = no result shown; ! = not confirmed by another sample. Only some compounds are listed: those with a hit (about 17% of all), similar ones and a draw of the others. Calls come from the whole dose curve; as a rule, active = well fitted curve in the direction sought with a large enough effect; inconclusive = small, poorly fitted or top-dose-only effect, or another doubt; inactive = no such curve, though single readings can be large; an effect the other way counts as inactive or inconclusive.

SMILES	TDP1 cell CPT	HT1080NT lethal	TGFb inhibitor	DT40 TDP1 no CPT	HepG2 viability	HT1080 IDH1KD tx
Cc1onc(-c2ccccc2)c1C(=O)OCC(=O)NC(C)c1ccc(Cl)cc1 (stereo unspecified)	?	.	.	.	.	.
O=C(COc1ccccc1)Nc1ccc2[nH]ncc2c1	.	.	.	?	.	.
CC(C)(C)OC(=O)N1CCC(c2c(C(=O)O)cnn2-c2ccc(F)cc2F)CC1	.	/	.	.	.	/
COc1ccc(-c2cc(C(F)(F)F)n3ncc(C(=O)N4CCCCC4c4cccnc4)c3n2)cc1 (stereo unspecified)	16µM	.	.	?	.	.
O=S1(=O)CCN(C2CC2)CC1	.	.	.	.	.	.
COc1ccc(NC(=O)CN(C)C(=O)CCCc2nc3ccccc3c(=O)[nH]2)cc1	.	.	.	.	.	.
CCc1ccc(S(=O)(=O)Nc2ccc3c(c2)n(C)c(=O)c(=O)n3C)cc1	?	/	.	15µM	.	/
COc1ccc(C(C)C)cc1S(=O)(=O)NCCc1c(C)[nH]c2c(Cl)cccc12	29.1µM	/	?	?	.	/
COc1ccc(-c2cc(C(=O)OC3CCOC3=O)c3ccccc3n2)cc1 (stereo unspecified)	.	.	.	.	.	.
Cc1cccc(N2CCN(C(=O)C3CCCN(S(=O)(=O)c4ccc(Br)s4)C3)CC2)c1C (stereo unspecified)	9.2µM	/	?	8.2µM	.	/
CCOC(=O)c1c(-c2ccc(-c3ccccc3)cc2)csc1NC(=O)CNCCN(C)C	?	9.2µM	?	23µM	.	9.2µM
Cc1c2cnn(CC(=O)N3CCN(c4ccccc4)CC3)c(=O)c2c(C)n1Cc1ccccc1Cl	?	/	.	.	.	/
COc1ccc(C(=O)Nc2cc(-c3ccccc3)nn2-c2ccccc2)cc1	?	/	?	?	.	/
O=C(CCN(CCO)Cc1ccccc1)Nc1ccc(Br)cc1	?	?	.	?	.	?
CCOC(=O)c1ccc(N2C(=O)c3n[nH]c(-c4ccco4)c3C2c2ccc(C(=O)OC)cc2)cc1 (stereo unspecified)	26µM	/	?	15µM	.	/
O=C1C=C(c2cccc(Br)c2)C[C@@H](c2ccc3c(c2)OCO3)C1	?	.	.	23µM	.	.
CC1CCN(C2=C(NS(=O)(=O)c3ccc(Cl)cc3)C(=O)c3ccccc3C2=O)CC1	.	.	.	.	.	.
Cc1ccc(C(=O)OCC(=O)Nc2ccccc2)cc1NC(=O)c1ccco1	.	.	.	.	.	.
CCC1Oc2ccc(C)cc2N(CC(=O)NCc2ccc(F)cc2)C1=O (stereo unspecified)	?	/	.	?	.	/
C[C@@]12CCC(OC(=O)c3ccccc3)CC1CCc1ccccc12 (stereo partly specified)	.	/	/	.	/	/
Cc1cc(=O)n(CC(=O)N2CCN(c3ccc(F)cc3)CC2)c2c1c(C)nn2C	18.4µM	/	7.08µM	20.6µM	.	/
O=c1[nH]c(C2CCN(S(=O)(=O)/C=C/c3ccccc3)CC2)nc2c1nnn2Cc1ccc(F)cc1	21µM	?	.	18µM	.	.
COc1ccc(-c2csc3nc(-c4ccccc4C)oc(=O)c23)cc1OC	.	/	.	.	.	/
O=C1C2C3C=CC(C3)C2C(=O)N1Cc1cccnc1 (stereo unspecified)	.	.	.	.	.	.
COc1ccc(N2CCOCC2)c(NC(=O)c2ccc3c(c2)OCO3)c1	?	.	.	21µM	.	.
SMILES	TDP1 cell CPT	HT1080NT lethal	TGFb inhibitor	DT40 TDP1 no CPT	HepG2 viability	HT1080 IDH1KD tx
O=c1c(-c2ccccc2)nc2cnc(Oc3ccccc3)nc2n1Cc1cccs1	.	/	/	?	/	/
COCCN1CCN(c2c3c(nc4cc(-c5cccc(F)c5)nn24)CCC3)CC1	?	.	.	23.1µM	.	.
Cc1ccc(S(=O)(=O)CCC(=O)N(CCN2CCOCC2)c2nc3ccccc3s2)cc1	21µM	.	.	16µM	.	.
CCCCNc1c(-c2ccc(-c3ccc(C(C)=O)cc3)c(OC)c2)nc2cc(C)ccn12	18.4µM	?	?	10.3µM	.	?
O=c1[nH]c2c(-c3nc(-c4ccc(F)cc4)cs3)c(O)cn2c2ccc(Br)cc12	.	/	.	.	.	/
COc1ccc(-n2nc(C(=O)NCC(=O)N3CCN(c4ccc(F)cc4)CC3)c3ccccc3c2=O)c(OC)c1	21µM	.	.	?	.	.
COc1ccc(CNC(=O)O[C@H]2Cn3c(=O)ccc(=O)n3[C@@H]3CN(S(=O)(=O)c4ccc(C)cc4)C[C@]23O)cc1OC	.	.	.	.	.	.
CN1C(C(=O)N2CCc3ccccc3C2)=CC(c2ccc(F)cc2)=NS1(=O)=O	?	.	?	26µM	.	.
CS(=O)(=O)N(CC(=O)Nc1cccc([N+](=O)[O-])c1)c1ccccc1F	.	.	.	.	.	.
Cc1ccc(C(=O)N/C(=C\c2ccco2)C(=O)NCc2cccnc2)cc1	.	.	.	.	.	.
COC(=O)c1cc(NC(=O)CN(c2ccc(OC)cc2)S(=O)(=O)c2ccc(F)cc2)ccc1Cl	18µM	.	.	18µM	.	.
O=C(c1ccc2c(=O)n(C3CCCC3)c(=S)[nH]c2c1)N1CCc2ccccc21	12µM	.	.	21µM	.	.
Cc1ccc(Nc2nc(NCc3ccco3)nc3nccnc23)cc1	?	/	.	.	.	/
Cc1nc(-c2ccc(F)cc2)sc1CCNC(=O)c1cccs1	21µM	/	.	?	.	/
O=C(C(Sc1ccccc1)c1ccccc1)N1CCN(c2ccccc2F)CC1 (stereo unspecified)	?	.	.	23.1µM	.	.
Cc1cc(NC(=O)c2cccc(COc3ccc(Br)cc3)c2)no1	.	.	.	.	.	.
C[C@H](NC(=O)c1nc[nH]c1C(=O)NCCCCCNC(=O)OC(C)(C)C)c1ccccc1	15µM	.	?	16µM	.	.
COc1ccc(-n2nc(C(=O)NCC(=O)NC(C)C)c3ccccc3c2=O)cc1	.	.	.	.	.	.
Cc1cc(NC(=O)CCc2ccc(S(=O)(=O)N3CCOCC3)cc2)n(-c2ccccc2)n1	11.6µM	.	.	8.2µM	.	.

Bioassay records deposited in PubChem by National Center for Advancing Translational Sciences (NCATS).
